High-throughput results as filed in PubChem.
An excerpt weighted towards active compounds, which were near 2.1% of everything screened.
TSG101-PTAP inh: blocks PTAP/TSG101 interaction to inhibit HIV-1 budding. Fluorescence polarization, FITC-PTAP peptide / Tsg101 binding. AID 493005. 340,000 tested, under 10 active. Q99816. Potency, µM (titrated, usually from 115 µM), for inactives: top-dose activity change, negative = inhibition, hits mostly inhibitors; active = well fitted inhibition curve with a large enough effect in the main read-out, with a control signal flat, not every such curve was filed as active; inconclusive = small, poorly fitted or top-dose-only effect, or effect the other way, or a change in a side signal; inactive = no such curve, though single readings can be large or run the other way; also: % of control where 0% means no effect
Target sequence (Q99816 whole entry, looked up): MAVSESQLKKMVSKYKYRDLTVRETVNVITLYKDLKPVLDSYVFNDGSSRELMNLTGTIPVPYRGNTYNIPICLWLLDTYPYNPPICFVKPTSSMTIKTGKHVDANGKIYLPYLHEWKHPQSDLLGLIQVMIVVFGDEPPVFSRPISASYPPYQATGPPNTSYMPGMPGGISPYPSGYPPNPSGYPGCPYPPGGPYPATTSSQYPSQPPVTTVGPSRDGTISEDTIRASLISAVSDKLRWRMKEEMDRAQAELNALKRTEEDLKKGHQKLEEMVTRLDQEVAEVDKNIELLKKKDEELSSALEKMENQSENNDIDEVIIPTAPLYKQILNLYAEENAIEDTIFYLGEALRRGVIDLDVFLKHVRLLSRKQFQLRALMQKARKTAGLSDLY
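Compounds were pin-transferred onto Tsg101 binding domain (10 uM final) in HEPES pH 7.5 buffer, then FITC-PTAP peptide was added at 50 nM final. After 20 min at RT, polarization reported peptide displacement across a qHTS concentration series.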
aSyn yeast inh: rescues yeast growth from alpha-synuclein toxicity. Yeast expressing alpha-synuclein, growth rescue, BacTiter-Glo, 24 h. Potency, µM (top dose mostly 46.1 µM), inactives show at the highest dose growth rescue (activation), most hits filed as activators. 370,000 tested, 0.14% active. AID 652106; also: % of control where 0% means no effect; nearly all actives have a fitted effect of over 65% in size
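Screening used galactose-induced yeast with toxic alpha-synuclein levels, exposed to compound for 24 hr at 30 deg C. Cell growth, read with BacTiter-Glo luminescence, gave the measured signal.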
FUS suppressor: suppressors of FUS proteinopathy in yeast; AID 1347120; Potency, µM (highest dose often 76.6 µM), hits mostly activators; S. cerevisiae FUS-expressing, growth rescue, OD600, 24 h; 390,000 tested, 0.24% active;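 also: plate controls were DMSO vehicle for no effect and reference control for full effect; nearly all actives have a fitted effect of over 55% in size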
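Yeast FUS proteinopathy model; galactose-induced FUS (2%), starting OD 0.005. Cpds in dilution series, 24hr, 30C, 99% humidity. Abs 600 nm growth. Pos ctrl CP55940 (top 92uM final); neg ctrl DMSO.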
TDP-43 yeast inh: rescues yeast growth from TDP-43 toxicity | TDP-43 expressing yeast growth rescue, BacTiter-Glo, 24 h | AID 652104 | Potency, µM (highest dose often 46.1 µM), inactives show at the top dose growth rescue (activation), usual class: activators | 410,000 tested, 1.8% active; also: % of control where 0% means no effect; nearly all actives have a fitted effect of over 50% in size
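Yeast cells expressing TDP-43 under galactose induction are exposed to compounds for 24 hr at 30 deg C. BacTiter-Glo luminescence measures growth, so protective compounds score as activators.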
Abeta yeast res: restores growth of yeast expressing A-beta42 peptide. Potency, µM (doses to about 46.1 µM), hits mostly activators. 410,000 tested, 0.063% active. AID 1347071. yeast expressing A-beta42, growth rescue, OD600, 48 h; response scale: 0% DMSO, 100% iron-clioquinol control; also: nearly all actives have a fitted effect of over 55% in size
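Yeast A-beta toxicity model in growth medium with pinned compounds, 48 h at 30 C; growth read as absorbance at 600 nm. Normalized to FeCl3/clioquinol equimolar mix (positive) and DMSO (negative).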
The depositor's hits bear a star; i = inactive; ? = inconclusive; . = not tested or not shown; [ ] = another dose, or the depositor's remark. Unless noted, calls follow the shape of the dose curve; as a rule, active = well fitted curve in the direction sought with a large enough effect; inconclusive = small, poorly fitted or top-dose-only effect, or another doubt; inactive = no such curve, though single readings can be large; an effect the other way counts as inactive or inconclusive. Potency is read from the fitted curve at half-maximal effect.

SMILES	TSG101-PTAP inh	aSyn yeast inh	FUS suppressor	TDP-43 yeast inh	Abeta yeast res
COc1ccc(-c2nc(C)c(CCNC(=O)c3cccs3)s2)cc1OC	.	-14.9%	i	22.4µM*	i
CCc1c(-c2n[nH]c(=S)n2Cc2ccccc2)csc1C	1.4%	-3.6%	i	11.2µM*	i
Clc1ccc(-c2csc(N/N=C/c3ccco3)n2)cc1	2.1%	-28.4%	i	6.31µM*	i
Cc1cc(C)c(S(=O)(=O)NCCc2ccccc2)c(C)c1	-0.5%	20µM*	i	3.9%	i
CN(CC(=O)Nc1cccc(F)c1)C(=O)c1ccc(-c2ccc(Cl)cc2)o1	-0.4%	15.2%	i	22.4µM*	i
COc1ccccc1OCCOc1ccc(/C=C2/C(=N)N3OC(C)=CC3=NC2=O)cc1OC	0.5%	0.8%	i	-0.2%	i
COC(=O)c1ccc2nc(-c3ccccc3)c(Cc3ccc(C)cc3)n2c1	.	6.4%	i	12.6µM*	i
Cc1cc(C)c(NC(=O)Cn2c(=O)n(CC3CCCO3)c(=O)c3ccccc32)c(C)c1 (configuration not stated)	.	.	i	?	i
CC(=O)Nc1cc(C(=O)NCc2ccc(C)cc2)ccc1Sc1ccc(C)cc1	.	.	?	20µM*	i
O=C1N/C(=N/N=C/c2ccc(F)cc2)SC1c1ccccc1 (configuration not stated)	1.7%	-3.7%	i	6.9%	i
Cc1noc(NS(=O)(=O)c2ccc(N/C=C/C(=O)c3cccnc3)cc2)c1C	-3.6%	20µM*	i	-0.7%	i
Cc1ccc(NP(=O)(c2ccc(N(C)C)cc2NC(=O)c2cccs2)N2CCOCC2)cc1Cl (configuration not stated)	-0.3%	13.7%	3.98µM*	-7.6%	i
CC(C)c1ccc(-c2noc(SCC(=O)N3CCCCC3)n2)cc1	.	.	i	29.6%	i
O=C(CSc1ncc(-c2ccccc2)[nH]1)Nc1ccc(Cl)cc1	.	.	i	22.4µM*	i
Cc1ccc(S(=O)(=O)NC(=O)c2cc(C)n(-c3ccc(N(C)C)cc3)c2C)cc1	-4.3%	-16.3%	?	35.5µM*	i
CSc1ccc(CCNC(=O)c2sc3ncccc3c2-n2cccc2)cc1	.	.	i	?	i
N#Cc1c(-c2ccc(Br)cc2)nc2n(c1=O)CCCS2	-2.7%	0.3%	i	?	i
O=C(NCc1ccccn1)[C@@H]1CCCN1C(=O)[C@@H]1CCCN1C(=O)c1ccc(Cl)cc1	.	2.5%	i	15.6%	i
NNC(=O)c1nc(-c2ccccc2)n2c1CCCCC2	-5.3%	2.2%	i	-3.5%	i
CC(C)CNC(=S)N1CCN(c2nc(-c3ccc(Cl)cc3)cs2)CC1	-0.9%	-7.2%	i	.	?
COc1cc(-c2cc3nc(NCCc4ccncc4)ccn3n2)cc(OC)c1OC	.	-1.8%	i	20.0%	i
N/C(=N\OC(=O)c1cccc(F)c1)c1ccccn1	-4.6%	-3.3%	i	3.16µM*	i
CC(=O)N1CCN(c2nc(CC(C)C)c3c(c2C#N)CCC3)CC1	-2.2%	6.9%	i	22.1%	i
CS(=O)c1ccccc1-c1nc(-c2cccc(Cl)c2)no1 (configuration not stated)	-4.6%	7.0%	i	12.6µM*	i
CCCCOc1ccc(CC(=O)N(C)O)cc1	.	6.1%	.	.	.
SMILES	TSG101-PTAP inh	aSyn yeast inh	FUS suppressor	TDP-43 yeast inh	Abeta yeast res
C(=C\c1ccnc2ccccc12)/c1cccs1	.	0.3%	.	.	.
CN(C)c1nc(C(=O)Nc2ccccc2)nc(N(C)C)n1	-3.7%	0.2%	i	6.8%	i
CCN=c1scc(-c2ccco2)n1/N=C/c1ccc(O)cc1	-8.1%	1.7%	?	17.8µM*	i
Cc1nc(N2CCCC2)c2c(C(=O)N3CCN(c4cc(Cl)ccc4C)CC3)c(C)oc2n1	.	.	?	1.0%	i
CCOc1ccccc1C(=O)Nc1cccc2ccc(C)nc12	.	.	i	20µM*	i
CCCCCCC(=O)N1C/C=C\C(c2ccc(OC)cc2)N(Cc2ccc(F)cc2)C(=O)C1 (configuration not stated)	.	7.7%	?	28.2µM*	i
O=C(Nc1ccccc1-c1ccccc1)c1cnccn1	-0.9%	0.5%	i	17.8µM*	i
N/C(=N\OC(=O)c1ccccc1)c1ccccn1	2.8%	-34.1%	i	-19.6%[0.397 µM]	i
CCc1nc2ccc(C(=O)Nc3cccc(OCC(=O)N(C)C)c3)cn2c1N(C)Cc1cc2ccccc2s1	.	-2.5%	i	12.0%	i
CC1(C)N=C(SCC(=O)Nc2ccccc2)C(c2ccc(Cl)cc2)=N1	-0.7%	-0.2%	i	17.8µM*	i
Cc1c(C=O)c2ccccn2c1C(=O)c1ccc(F)cc1	2.8%	15.8µM*	i	-25.0%	i
COc1ccc(-c2ccc(C(=O)Nc3cccc(NS(C)(=O)=O)c3)c3occc23)c(C)c1	.	-7.0%	?	14.1µM*	i
COc1cc(C(O)c2nc(-c3ccc(F)cc3OC)cs2)ccc1F (configuration not stated)	.	?	i	25.1µM*	i
O=C(NN=C(c1ccccc1)c1ccccn1)c1ccccc1	-2.8%	-20.7%	.	14.6%	i
COc1ccc2c(c1)CCc1cc(C(=O)O)sc1-2	-6.7%	2.2%	i	?	i
Cc1ccccc1OCC(=O)Nc1ccc2[nH]ncc2c1	-0.6%	8.8%	i	12.6µM*	i
CCc1ccccc1NC(=O)N1CCN(Cc2nc3ccc(C)cc3o2)CC1	.	.	i	15.0%	i
COc1ccccc1CCNC(=O)C(=O)NCC(c1cccs1)S(=O)(=O)c1ccc(F)cc1 (configuration not stated)	.	.	i	6.0%	i
COc1cccc(CN(C)C(=O)c2ccc(N3CCCC3)c([N+](=O)[O-])c2)c1	-1.8%	-0.7%	i	20µM*	i
Fc1cccc(Cc2c(-c3ccco3)nc3c4ccccc4ccn23)c1	.	13.0%	i	35.5µM*	i
CN(C)S(=O)(=O)c1ccc(N2CCCC2)c(C(=O)N2CCN(S(=O)(=O)c3ccc(F)c(F)c3)CC2)c1	?	1.1%	28.2µM*	16.3%	i
CCOC(=O)c1ccccc1NC(=O)Cn1c(=O)n(CCC(=O)N2CCc3ccccc3C2)c(=O)c2ccccc21	.	.	?	35.5µM*	i
COc1cc(-c2noc(CSc3nc(-c4ccccc4)cc(=O)[nH]3)n2)cc(OC)c1OC	.	.	i	1.0%	i
CCOc1ccc(OCCCC(=O)O)cc1	-0.2%	17.1%	i	12.6µM*	i
COc1cccc(C(NC(C)=O)c2nc(-c3ccc(OC)nc3)cs2)c1 (configuration not stated)	.	1.6%	?	0.0%	i
